Reference: PubChem BioAssay AID651595 (National Center for Advancing Translational Sciences (NCATS), 2012)
Screen size: about 1,100 compounds; fewer than 10 were called active. Roughly 6% stayed inconclusive and do not appear here. The call rests on the fitted dose curve; in most records, active means well fitted cell-killing curve with a large enough effect; inconclusive means small, poorly fitted or top-dose-only effect; inactive means flat fitted curve, though single readings scatter. These entries were drawn from the full list. A call without a number means that no potency is given here.

assay: qHTS of Nrf2 Activators: Hit Validation in Cytotox Assay; settings: Cell viability counter-screen for Nrf2 activator hits; series mostly up to 46.1 µM;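 further: compound exposure lasted 24 hours before the ATP readout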
Description: Many diseases have some form of oxidative stress injury and ties to inflammation, causing a host of problems for the patient. The antioxidant response element (ARE) plays an important role in alleviating the harmful effects of oxidative stress. The antioxidant response element (ARE) is a transcriptional regulatory element involved in the activation of genes coding for a number of antioxidant proteins and detoxifying enzymes. These enzymes work in concert to protect tissues from oxidative insults and chemical toxicities in human hepatocytes and immune cells. The protective effects of ARE activation are primarily triggered through Nrf2 (NF-E2-related factor) binding to and activating AREs. It is known that Nrf2 controls the production of over 250 antioxidant and detoxification proteins (Hu et al., 2006), thereby protecting tissues by increasing cellular antioxidant content and suppressing inflammatory signaling pathways. The transcription factor Nrf2 is a central link between oxidative chemicals, such as phenolic antioxidants and electrophilic compounds, and the activation of ARE. Nrf2 levels are constitutively low as a consequence of its interaction with Keap1, which targets its degradation (Zipper and Mulcahy, 2002). Electrophiles react with key cysteine residues in Keap1, releasing Nrf2 and allowing its translocation to the nucleus. Once within the nucleus, Nrf2 complexes with coactivators such as p300, and binds to the AREs to induce gene transcription of cytoprotective enzymes, resulting in the prevention of toxicity. Activation of Nrf2 protects tissues by increasing cellular antioxidant content and suppressing inflammatory signaling pathways. Identifying novel and potent Nrf2 activators by using the AREc32 cell line to detect ARE activation by small molecules will lead to the identification and development of probes to study protective pathways in multiple tissues. These specific probes are essential to study the ARE pathway, and eventually to determine whether this pathway does activate genes that could protect against a host of diseases, including cardiovascular diseases, obesity, diabetes, Alzheimer's, and Parkinson's disease.
This project's aim is to identify novel and potent Nrf2 activators by using the AREc32 cell line to detect ARE activation by small molecules, which will lead to the identification and development of probes to study the ARE pathway. Cytotoxic compounds are flagged as active, and inactivity is desired in this assay.
NIH Chemical Genomics Center [NCGC]
NIH Molecular Libraries Probe Centers Network [MLPCN]
Assay Submitter (PI): Curtis Klaassen, University of Kansas Medical Center
Cell viability after compound treatment was measured using a luciferase-coupled ATP quantitation assay (CellTiter-Glo, Promega) in AREc32_fluc cells. The change of intracellular ATP content indicates the number of metabolically competent cells after compound treatment. AREc32_fluc cells were harvested from T225 flask and resuspended in phenol red free OPTI-MEM medium with 5% FBS. Then 5 microL of 200,000 cells/ml resuspended cells was dispensed into each well of white, solid bottom, 1536-well tissue culture-treated plates using a Multidrop Combi dispenser. After overnight culture at 37 degrees C with 5% CO2, a total of 23 nL of compounds at 7 selected concentrations from the cherry pick or positive control (40 uM stock of CDDO-IM and 2 mM of tBHQ) in DMSO was transferred to each well of the assay plate using a pintool (Kalypsys, San Diego, CA), and the plates were further incubated at 37 degrees C with 5% CO2 for 24 hours. After that, 4 microL of CellTilter-GloTM luminescent substrate mix (Promega) was added to each well. The plate was incubated at room temperature for 30 minutes. The plates were measured on a ViewLux plate reader (PerkinElmer) with clear filter.
Potency means the concentration at half of the fitted maximal effect.

| Compound | Potency |
| --- | --- |
| O=C(NC(=S)Nc1ccccc1O)c1ccccc1Cl | inactive |
| COc1ccc(C=O)cc1OS(=O)(=O)c1ccccc1[N+](=O)[O-] | inactive |
| c1ccc(-c2nc3c4ccccc4ccn3c2Cc2ccsc2)cc1 | inactive |
| Clc1ccccc1NN=Cc1ccccn1 | inactive |
| Cc1ccccc1NC(=O)/C(C#N)=C/c1ccsc1 | inactive |
| Brc1ccc(-c2csc(N/N=C/c3ccco3)n2)cc1 | inactive |
| OCC1OC(n2cnc3c(NCc4ccccc4O)ncnc32)C(O)C1O (configuration not stated) | 5.17 µM (active) |
| Cc1ccc([N+](=O)[O-])c(OCc2ncc(Cl)n2C)c1 | inactive |
| N#C/C(=C(/O)c1ccc(Br)s1)c1nc2ccccc2[nH]1 | inactive |
| Brc1ccccc1/C=N/Nc1ccccn1 | inactive |
| CC(=O)Nc1cc(-c2ccsc2)cn2c(-c3ccc(F)cc3)cnc12 | inactive |
| O=c1nc2c(-c3ccccc3F)n[nH]n2c2ccccc12 | inactive |
| CCN(C(=O)Cn1nnc2sc(-c3ccccc3)cc2c1=O)c1cccc(C)c1 | inactive |
| Clc1ccccc1C=NNc1ccccn1 | inactive |
| Fc1ccccc1-c1nc(-c2ccc(Cl)cc2)no1 | inactive |
| O=C(Nc1cccc([N+](=O)[O-])c1)c1[nH]ncc1Cl | inactive |
| S=c1[nH]nc(-c2ccco2)n1/N=C/c1cccc(Cl)c1Cl | inactive |
| O=[N+]([O-])c1ccc(SCc2ccco2)cc1N1CCOCC1 | inactive |
| CCn1c(SCC(=O)N/N=C/C=C/c2ccco2)nc2ccccc21 | inactive |
| Cc1cc(SCC(=O)c2cccs2)nc2ccccc12 | inactive |
| O=C1COc2ccc(C(=O)COC(=O)/C=C/c3ccco3)cc2N1 | inactive |
| COc1cc(/C=N/Nc2nc3ccccc3s2)ccc1OC(=O)c1ccccc1F | inactive |
| O=c1cc(-c2ccccc2Cl)oc2c(Br)ccc(O)c12 | inactive |
| O=C(Nc1cc(-c2nc3cc(Cl)ccc3o2)ccc1Cl)c1ccco1 | inactive |
| Cc1ccccc1OCC(=O)Nc1ccccc1CO | inactive |
| Oc1ccc2ccccc2c1N=Nc1ccccn1 | 5.17 µM (active) |

| Compound | Potency |
| --- | --- |
| O=C(/C=C/c1ccccc1Cl)Nc1nc(-c2cccs2)ns1 | inactive |
| O=c1[nH]c(SCc2cccc([N+](=O)[O-])c2)nc2[nH]ncc12 | inactive |
| O=C(Nc1nccc(-c2cccs2)n1)c1cccs1 | inactive |
| COC(=O)C1=C(C)NC(=O)/C1=C\c1ccco1 | inactive |
| O=[N+]([O-])c1ccc(Cl)cc1N/N=C/c1ccncc1 | inactive |
| O=C(Nc1nc(=O)c2ccccc2s1)c1ccccc1 | inactive |
| N/C(=N\OC(=O)c1cc(Cl)ccc1Cl)c1cccnc1 | inactive |
| Cn1c(/N=C(\N)c2ccccc2)nc2ccccc21 | inactive |
| CCOC(=O)N1CCc2c(sc3c2C(=O)NC(c2ccccc2)N3)C1 (configuration not stated) | inactive |
| COc1cccc(-c2nc3n(n2)CCc2ccccc2-3)c1 | inactive |
| O=c1oc2ccccc2cc1-c1nc(-c2cccs2)cs1 | inactive |
| Cn1c(N/N=C/c2cccs2)cc(=O)n(C)c1=O | inactive |
| CCCn1c(-c2cccs2)nc2nc3ccccc3nc21 | inactive |
| COc1ccccc1C=Cc1ccnc2ccccc12 | inactive |
| CS(=O)(=O)c1ccc2nc(NC(=O)CCS(=O)(=O)c3ccccc3)sc2c1 | inactive |
| Cc1cc(=O)n2nc(-c3ccccc3)sc2c1C#N | inactive |
| Brc1cc(Br)c2nc(-c3cccs3)ccc2c1 | inactive |
| CCOC(=O)c1sc(NC(=O)c2ccccc2F)c(C(N)=O)c1C | inactive |
| Cc1nc(-c2ccccn2)sc1C(=O)Nc1ccc(F)cc1 | inactive |
| CCOC(=O)N/N=C\C=C\c1ccco1 | inactive |
| CS(=O)(=O)Nc1ccc(C(=O)Nc2cccc([N+](=O)[O-])c2)cc1 | inactive |
| CCOC(=O)c1ccccc1N/C=C/C(=O)c1ccccc1 | inactive |
| CCNc1ccc(-c2nc(-c3ccco3)no2)cc1[N+](=O)[O-] | inactive |
| N#C/C(=C\c1ccc([N+](=O)[O-])o1)c1nc2ccccc2[nH]1 | 20.6 µM (active) |
| O=C(c1nn2c(C(F)(F)F)cc(-c3ccco3)nc2c1Br)N1CCCc2ccccc21 | inactive |
| COc1c(C(=O)Nc2nnc(C3CC3)s2)csc1Cl | inactive |

| Compound | Potency |
| --- | --- |
| O=c1[nH]c(O)c(/C=C2\C=Nc3ccc(Br)cc32)[nH]1 | inactive |
| Clc1nc2sccn2c1/C=N/n1cnc2ccccc21 | inactive |
| Cc1nn(-c2ccc3ccccc3c2)c(=O)c2ccccc12 | inactive |
| N#C/C(=C\c1ccccc1)c1ccccn1 | inactive |
| CC(=O)Nc1ccc(N=Nc2ccccc2)cc1[N+](=O)[O-] | inactive |
| C#CCSc1nc(-c2ccccc2)cc(C(F)(F)F)c1C#N | inactive |
| N/C(=N\OC(=O)c1ccco1)c1cccc(Br)c1 | inactive |
| Cc1ccc(-c2nc(NCc3ccco3)c3ccccc3n2)cc1 | inactive |
| COc1ccc(O)c(-c2cc(-c3ccccc3Cl)[nH]n2)c1 | inactive |
| Cc1nn2c(-c3ccccc3)nnc2c2ccccc12 | inactive |
| C/C(=N/NC(=O)CNC(=O)/C=C/c1ccco1)c1ccc(Cl)cc1 | inactive |
| S=C(NNc1ccc2ccccc2c1)NC1CCCCC1 | inactive |
| c1ccc2c(c1)nnn2-c1ncnc2sccc12 | inactive |
| COc1ccc([N+](=O)[O-])cc1C1NN=C(c2ccccc2O)S1 (configuration not stated) | inactive |
| Cc1cc(C)c2c(N)c(C(=O)c3ccc(Br)cc3)oc2n1 | inactive |
| Cc1ccc(N=C2NC(=O)S/C2=C\c2ccco2)cc1 | inactive |
| Cc1c(Cl)cccc1NC(=S)NC(=O)c1ccccc1 | inactive |
| O=C1Nc2ccccc2SC1=Cc1ccccc1 | inactive |
| CC(C)C(=O)Nc1nnc(-c2ccco2)s1 | inactive |
| Cc1cccc(NC(=O)Nc2ccccc2[N+](=O)[O-])n1 | inactive |
| c1ccc(C2=Nn3c(nnc3-c3ccco3)SC2)cc1 | inactive |
| COc1ccc(-c2nnc3c4ccccc4c(C)nn23)cc1 | inactive |
| COc1ccc(Cl)cc1C(=O)O/N=C(\N)c1ccccn1 | inactive |
| NC(=O)c1oc2ccccc2c1NC(=O)c1ccco1 | inactive |
| CCOC(=O)c1c(NC(=O)/C=C/c2ccc(C)o2)sc(C)c1C | inactive |
